Measured values as given in the supplement of paper PMC7411054.
Where a name gives a salt, the structure may show the parent alone.

Columns and labels:
Experiment in all cases: lowest phenotypically active concentration; higher = less potent
Conditions in all cases: treatment time: 24 h
[1] = test system: A549-ACTB-RAB5A
In short: (§1)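 Four wells per concentration (0.3, 1, 3 or 9 µM) were treated for 24 h in each of fifteen gene-edited reporter lines from A549, HepG2 and WPMY1 cells, then imaged live. After normalising live-cell features to solvent control wells, deviation was defined as ≥3 of 4 wells lying past the 95th percentile of control Euclidean distances. Reproducibility was defined as a median replicate Pearson correlation above the 95th percentile of non-replicates. Both had to hold for phenotypic activity.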

[2] = test system: A549-TP53BP1-CLTA
In short: as §1

[3] = test system: A549-TUBA1B-RELA
In short: as §1

[4] = test system: HepG2-TP53BP1-CLTA
In short: as §1

[5] = test system: HepG2-TUBA1B-RELA
In short: as §1

[6] = test system: WPMY1-ACTB-RAB5A
In short: as §1

[7] = test system: WPMY1-CANX-COX4
In short: as §1

[8] = test system: WPMY1-TUBA1B-RELA
In short: as §1

[9] = test system: A549-CANX-COX4
In short: as §1

[10] = test system: HepG2-CANX-COX4
In short: as §1

Structure (SMILES)	lowest phenotypically active concentration [1] [µM]	lowest phenotypically active concentration [2] [µM]	lowest phenotypically active concentration [3] [µM]	lowest phenotypically active concentration [4] [µM]	lowest phenotypically active concentration [5] [µM]	lowest phenotypically active concentration [6] [µM]	lowest phenotypically active concentration [7] [µM]	lowest phenotypically active concentration [8] [µM]	lowest phenotypically active concentration [9] [µM]	lowest phenotypically active concentration [10] [µM]
C[C@@H]1CC[C@H]2[C@@H](C)C(=O)O[C@@H]3O[C@@]4(C)CC[C@@H]1[C@]32OO4 [Artemisinin]	3	3	≤ 0.3	1	≤ 0.3	≤ 0.3	≤ 0.3	≤ 0.3		
O=C(NCCN1CCC2(CC1)C(=O)NCN2c1cccc(F)c1)c1ccc(F)c(F)c1 [ML 298 hydrochloride]	3	9	3	9	9	9	9	9	9	
COc1ccc(N(C(=O)Oc2c(C)cccc2C)c2ccnc(Nc3ccc(N4CCN(C)CC4)cc3)n2)c(OC)c1	1	3	1	1	≤ 0.3	1			3	1
COc1cc([C@@H]2c3cc4c(cc3[C@H](O)[C@H]3COC(=O)[C@H]23)OCO4)cc(OC)c1OC [Podophyllotoxin]	≤ 0.3	≤ 0.3	≤ 0.3	1	≤ 0.3	≤ 0.3	≤ 0.3	≤ 0.3	≤ 0.3	≤ 0.3
CN1C[C@H](C(=O)N[C@]2(C)O[C@@]3(O)[C@@H]4CCCN4C(=O)[C@H](Cc4ccccc4)N3C2=O)C[C@@H]2c3cccc4[nH]cc(c34)C[C@H]21.CN1C[C@H](C(=O)N[C@]2(C)O[C@@]3(O)[C@@H]4CCCN4C(=O)[C@H](Cc4ccccc4)N3C2=O)C[C@@H]2c3cccc4[nH]cc(c34)C[C@H]21 [dihydroergotamine]	9	9	9	9	9					
COc1ccc(C[C@H]2NC[C@H](O)[C@H]2OC(C)=O)cc1 [Anisomycin]	≤ 0.3	≤ 0.3	≤ 0.3	≤ 0.3	≤ 0.3	≤ 0.3	≤ 0.3	≤ 0.3	≤ 0.3	≤ 0.3
CC(C)(N)Cc1ccccc1 [phentermine]		3							9	
Cc1sc2c(c1C)C(c1ccc(Cl)cc1)=N[C@H](CC(=O)OC(C)(C)C)c1nnc(C)n1-2								9		9
C[C@@H](CO)NC(=O)[C@@H]1C=C2c3cccc4[nH]cc(c34)C[C@H]2N(C)C1 [Ergobasine]		9					9			
